NS1 inh – influenza NS1 inhibition. Potency, µM (highest dose often 46.1 µM), without a hit: at the top dose activity, positive = more growth. 270,000 tested, 0.4% active. AID 2326; note: potency is the fitted concentration of half-maximal effect; actives are rising curves; nearly all actives have a fitted effect of over 50% in size
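S. cerevisiae expressing influenza A NS1, grown in glucose, washed, then diluted 1:100 into pH 6.0 -URA galactose medium with 23 nl compound. Growth recovery read as OD600; NS1-free strain serves as control.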
Pf growth 96h – P. falciparum growth inhibition at 96 hour, primary screen for plastid delayed-death inhibitors; 320,000 tested, 6.9% active; P. falciparum luciferase reporter growth, 96 h; Potency, µM (series often up to 28.7 µM), for the others: at the top dose activity change, negative = inhibition, actives largely listed as inhibitors; active = well fitted inhibition curve with a large enough effect; inconclusive = small, poorly fitted or top-dose-only effect, or another doubt; inactive = no such curve, though single readings can be large or run the other way; note: potency is the fitted concentration of half-maximal effect; % is set by controls: 0 for no effect and ±100 for the full control effect
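Delayed-death screen, second-generation endpoint: infected erythrocytes, 2% hematocrit, 0.05% parasitemia final; 96 hours at 37 C, 5% CO2; luciferase detection reagent; luminescence decrease equals reduced growth.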
Shiga inhibitor – Shiga toxin inhibition. inhibition, % at 38.7 µM. AID 2315. 290,000 tested, 9.2% active. Vero cells, Shiga toxin protein synthesis inhibition reporter; in the data active = inhibition mostly above about 28%, no sharp cut-off; inactive = mostly below about 43%; note: 0% is about no effect
Cycloheximide cs – counter-screen hit for Shiga toxin inhibitors, cycloheximide. cell reporter, cycloheximide protein synthesis inhibition counterscreen. max response, %. 300,000 tested, 12% active. AID 2314; in the data active = max response mostly above about 13%, no sharp cut-off; inactive = mostly below about 14%; note: read at 38.3 µM for the half of the compounds with a filed dose; 0% is about no effect
Pf growth 48h – inhibits P. falciparum growth in the first generation, 48 h; P. falciparum luciferase growth in erythrocytes, 48 h; Potency, µM (series often up to 28.7 µM), inactives show at the top dose activity change, negative = inhibition, actives largely listed as inhibitors; 310,000 tested, 5.9% active; AID 504832; active = well fitted inhibition curve with a large enough effect; inconclusive = small, poorly fitted or top-dose-only effect, or another doubt; inactive = no such curve, though single readings can be large or run the other way; note: potency is the fitted concentration of half-maximal effect; % is set by controls: 0 for no effect and ±100 for the full control effect
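Luminescence readout; reporter = integrated firefly luciferase in P. falciparum. RBC culture at 2% hematocrit, 0.1% parasitemia final, 37 C/5% CO2; decreased signal taken as growth inhibition.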
SARS PLP yeast – inhibitors of SARS-CoV papain-like protease in yeast. Potency, µM (highest dose often 32.9 µM), for inactives: top-dose activity, positive = growth rescue, actives largely listed as activators. S. cerevisiae expressing SARS-CoV PLpro, growth rescue. 330,000 tested, 0.19% active. AID 485353; note: potency is the fitted concentration of half-maximal effect; 0% is about no effect; nearly all actives have a fitted effect of over 55% in size
The depositor's hits bear a star; ? = inconclusive; . = not tested or not shown. Only some compounds are listed: those with a hit (about 21% of all), similar ones and a draw of the others. Unless noted, calls come from the whole dose curve.

SMILES	NS1 inh	Pf growth 96h	Shiga inhibitor	Cycloheximide cs	Pf growth 48h	SARS PLP yeast
COc1ccc(OC)c(-n2c(SCC(N)=O)nnc2-c2c[nH]c3ccccc23)c1	-2%	5.2µM*	-4	-2	.	0%
CCOC(=O)Cc1csc(NC(=O)c2cc(-c3ccncc3)nc3ccccc23)n1	.	-6%	.	.	?	-6%
O=C(CCCn1c(=S)[nH]c2cc3c(cc2c1=O)OCO3)N1CCN(c2ccccc2)CC1	2%	13µM*	-11	0	-16%	8%
O=C(CCN1C(=O)C2C3C=CC(C3)C2C1=O)Nc1ccc2ncccc2c1 (stereo unspecified)	-5%	59%	64*	45*	37%	5%
CSc1ccccc1NC(=O)Nc1ccc(F)c(Cl)c1	8%	?	61*	34*	57%	-6%
Cc1cc(C)n2ncc(C(=O)NCc3ccc(Cl)cc3)c2n1	-76%	?	-7	19	.	-22%
NC(=O)C[n+]1cccc(CNC(=O)c2ccc(OC(F)F)cc2)c1	.	27%	10	0	31%	1%
O=C(/C=C/c1c(F)cccc1Cl)Nc1ccc(S(=O)(=O)Nc2ncccn2)cc1	0%	13µM*	-9	1	-5%	-6%
O=C(Nc1nc2ccccc2[nH]1)c1ccc(F)cc1	-33%	1.5µM*	21	20*	-76%	3%
CCCCN(C1CCS(=O)(=O)C1)S(=O)(=O)c1ccc(OC)cc1 (stereo unspecified)	.	?	.	.	22%	3%
COc1cccc(C(c2nnnn2Cc2ccccc2)N2CCN(C(=O)c3ccco3)CC2)c1OC (stereo unspecified)	-18%	?	-4	-1	9.3µM*	1%
Cc1cccc(-c2nc(C#N)c(N3CCC(C)CC3)o2)c1	2%	27%	-9	2	33%	4%
O=C1c2ccccc2C(=O)N1c1ccc(-c2nc3ccccc3o2)cc1	2%	98%	-18	7	37%	1%
COc1ccc2c(c1)Cc1sc(NC(=O)c3ccco3)nc1-2	-2%	?	62*	74*	110%	-9%
COc1cccc(/C=N\NC(=O)c2ccc(C)nc2)c1	-13%	?	46*	29*	29%	1%
COc1ccc(OCc2cc(=O)c3ccc4c(c3o2)C=CC(C)(C)O4)cc1OC	.	.	.	.	.	-4%
O=C(O)C1C2C=CC(C2)C1C(=O)NCCc1ccccc1 (stereo unspecified)	7%	77%	30*	12	38%	-2%
O=C1CN(CC(=O)N2CCOCC2)c2ccccc2O1	.	45%	98*	34*	?	-23%
O=C(Nc1ccccc1)Nc1ccccc1Br	.	203%	117*	68*	161%	-2%
COC(c1ccccc1)c1nnc(CCC(=O)NCc2ccc3ncccc3c2)o1 (stereo unspecified)	0%	-20%	2	-1	13%	1%
O=C(/C=C/c1ccc(F)cc1)N1CCN(c2ncccn2)CC1	.	-15%	71*	24*	-6%	6%
CCCc1nnc(NC(=O)CCC(=O)N2CCN(C3c4ccccc4-c4ccccc43)CC2)s1	16%	72%	-8	0	21%	4%
Cc1ccc2nc(NC(=O)[C@H](C)N3C(=O)C4CC=CCC4C3=O)sc2c1 (stereo partly specified)	.	20%	37*	33*	60%	1%
CN1CCc2c(sc3nc(SCC(N)=O)n(-c4ccccc4)c(=O)c23)C1	14%	.	29	7	?	-3%
c1ccc2oc(SCc3cn4ccccc4n3)nc2c1	-45%	-19%	65*	52*	97%	-12%
CC(=O)c1sc2nsc(SCCN3CCOCC3)c2c1N	6%	-28%	28*	22	0%	1%
CC1CCCN(c2nc(N(C)c3ccccc3)nc(N)c2[N+](=O)[O-])C1 (stereo unspecified)	-8%	10%	36	20*	-2%	-1%
C=CCSc1cc(C)nc2c(-c3ccccc3)c(C)nn12	3%	10µM*	13	25*	?	1%
CCn1cc(C(=O)N2CCN(c3ccccc3OC)CC2)c2cc(OC)c(OC)cc2c1=O	.	18%	-3	-3	-6%	-2%
CC1CC(C)(C)NC(=S)N1CC(=O)NCc1ccc2c(c1)OCO2 (stereo unspecified)	-4%	16%	-2	-1	-4%	-1%

High-throughput results from PubChem BioAssay.
